Assay results published in PubChem BioAssay AID1711 (National Center for Advancing Translational Sciences (NCATS), 2009).
Records with an inconclusive call do not appear. The source made the active and inactive calls. Calls come from the whole dose curve; as a rule, active = well fitted curve in the direction sought with a large enough effect; inconclusive = small, poorly fitted or top-dose-only effect, or another doubt; inactive = no such curve, though single readings can be large or run the other way.

biological target: Caspase-1 (Homo sapiens) (UniProt P29466); experiment: Concentration-Response Counterscreen for Tau: Redox Active Inhibitors of Caspase-1; details: purified caspase-1, Ac-WEHD-AFC fluorescence kinetic; series mostly up to 40.6 µM; activity change, negative = inhibition: at the top concentration
Description: NIH Molecular Libraries Probe Production Network [MLPCN] NIH Chemical Genomics Center [NCGC] MLPCN Grant: X01 MH083262-01 Assay Provider: Carlo Ballatore, University of Pennsylvania NCGC Assay Overview: The microtubule-associated protein tau is an abundant protein in the axons of neurons that stabilizes microtubules. With its ability to modulate microtubule dynamics, tau contributes directly or indirectly, to key structural and regulatory cellular functions. Particularly important is the influence tau exerts on axonal transport, which allows signaling molecules, trophic factors and other essential cellular constituents to travel along the axons. Under pathological conditions, tau becomes sequestered into insoluble aggregates called neurofibrillary tangles. This phenomenon is believed to have pathological consequences by promoting axonal transport deficits that ultimately lead to synaptic dysfunction and neuronal loss. To examine the selectivity of tau fibrillization inhibitors, compounds were tested in an in vitro assay for caspase-1 activity. This assay is a counterscreen for tau fibrillization inhibitors to identify non-specific oxidizing agents; an active site cysteine in caspase-1 must remain in a reduced state and the enzyme is inactivated by oxidative compounds. Caspase-1 activity was monitored using a profluorescent substrate that upon enzymatic cleavage yields a fluorescent probe that is detectable at 405 nm excitation and 525 nm emission. Scheer, J. M., Wells, J. A., and Romanowski, M. J. (2005) Protein Expression and Purification 41, 148-153.
NCGC Assay Protocol Summary: Caspase-1, kindly provided by Dr. James Wells (University of California, San Francisco), was purified and assayed at 100 nM in buffer containing 50 mM HEPES pH 7.5, 50 mM KCl, 200 mM NaCl, and 0.1% CHAPS. Caspase-1 was dispensed at 3 uL/well into black solid 1536-well plates and incubated 5 min with various concentrations of test compound, with subsequent addition of 1 ul/well Ac-WEHD-AFC substrate (20 uM final concentration). Within 1 minute of substrate addition, fluorescence intensity (405 nm excitation and 525 nm emission) was measured on a ViewLux (PerkinElmer) every 30 s for 10 min. The first 3 minutes of fluorescence values were linear and used to calculate the slope of substrate conversion as a measure of enzyme activity.

Sequence of Caspase-1 (Homo sapiens) (P29466 whole entry, looked up): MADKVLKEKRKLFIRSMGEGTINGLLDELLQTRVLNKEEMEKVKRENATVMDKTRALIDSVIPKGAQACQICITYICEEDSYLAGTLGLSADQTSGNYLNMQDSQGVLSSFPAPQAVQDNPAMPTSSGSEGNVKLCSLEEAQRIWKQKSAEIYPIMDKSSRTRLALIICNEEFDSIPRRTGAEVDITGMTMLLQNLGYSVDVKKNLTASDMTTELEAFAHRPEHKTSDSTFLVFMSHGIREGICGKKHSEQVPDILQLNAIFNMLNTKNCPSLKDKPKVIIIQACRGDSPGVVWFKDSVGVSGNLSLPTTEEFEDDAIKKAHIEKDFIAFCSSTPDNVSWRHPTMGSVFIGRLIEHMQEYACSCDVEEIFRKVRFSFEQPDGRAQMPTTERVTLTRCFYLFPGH

Row | SMILES | activity change, negative = inhibition | Potency
1 | CCOC(=O)c1nn(-c2ccc(Cl)c(Cl)c2)c(=O)c2c(N)scc12 | -2.84% (inactive) | –
2 | CCOC(=O)c1nn(-c2ccc(C)cc2)c(=O)c2c(N)scc12 | -3.58% (inactive) | –
3 | CCOC(=O)c1nn(-c2ccccc2)c(=O)c2c(NC(C)=O)scc12 | -13.9% (inactive) | –
4 | CCOC(=O)c1nn(-c2ccc(F)cc2)c(=O)c2c(N)scc12 | -19.8% (inactive) | –
5 | CCOC(=O)c1nn(-c2ccc(OC)cc2)c(=O)c2c(N)scc12 | – | inactive
6 | CCOC(=O)c1nn(-c2ccccc2)c(=O)c2c(NC(=O)c3ccccc3)scc12 | -8.05% (inactive) | –
7 | Nc1scc2c(C(=O)O)nn(-c3ccccc3)c(=O)c12 | -14.5% (inactive) | –
8 | CCOC(=O)c1nn(-c2ccccc2F)c(=O)c2c(N)scc12 | 7.77% (inactive) | –
9 | CCOC(=O)c1nn(-c2cccc(C(F)(F)F)c2)c(=O)c2c(N)scc12 | -16.5% (inactive) | –
10 | COc1ncc(-c2ccccc2)cc1N | – | 15.8 µM (active)
11 | CC(=O)Nc1sc(C)c2cnn(-c3ccccc3)c(=O)c12 | -3.22% (inactive) | –
12 | Nc1scc2c(C(=O)N3CCOCC3)nn(-c3ccccc3)c(=O)c12 | -10% (inactive) | –
13 | Nc1cc(-c2ccccc2)c[nH]c1=O | – | 7.94 µM (active)
14 | CCOC(=O)c1nn(-c2ccccc2)c(=O)c2c(N)scc12 | -11% (inactive) | –
15 | Nc1scc2c(CO)nn(-c3ccccc3)c(=O)c12 | -19.2% (inactive) | –
16 | CCOC(=O)c1nn(-c2ccc(C)c(C)c2)c(=O)c2c(N)scc12 | 1.88% (inactive) | –
17 | Nc1nn(-c2ccccc2)c(=O)c2c(N)scc12 | -11.3% (inactive) | –
18 | CCOC(=O)c1nn(-c2ccccc2)c(=O)c2c(N)sc(C)c12 | -9.73% (inactive) | –
19 | CCOC(=O)c1ccc(-n2nc(C(=O)OCC)c3csc(N)c3c2=O)cc1 | -20.3% (inactive) | –
